These results are taken from PubChem BioAssay (NCATS).

Values joined by “and” are separate entries in the source; they are usually repeats but may differ in a detail not shown here. Equal values may be shown once. Inconclusive results are not listed. Some compounds were tested as several samples or in several runs, with calls that do not always agree. Active and inactive are the calls of the source. Calls come from the whole dose curve; as a rule, active = well fitted curve in the direction sought with a large enough effect; inconclusive = small, poorly fitted or top-dose-only effect, or another doubt; inactive = no such curve, though single readings can be large; an effect the other way counts as inactive or inconclusive.

In assay [1] the target is Glutathione peroxidase 1 (Homo sapiens) (UniProt P07203). The assay can be described thus: Primary qHTS Assay for Inhibitors of Recombinant Selenoprotein Glutathione Peroxidase 1 (GPX1) (AID 1845191). For activity, negative = inhibition: % is set by controls: 0 for no effect and ±100 for the full control effect. Note: nearly all actives have a fitted effect of over 65% in size. Note: potency is the fitted concentration of half-maximal effect. Summed up:
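GR-coupled assay: compounds preincubated 30 min at room temperature with GPX1, then reaction started with CHP; final 10 nM GPX1, 1 mM GSH, 0.5 mM CHP, 0.5 mM NADPH, 100 nM GR, 0.01% BSA, pH 7.5 Tris buffer. NADPH fluorescence (340/450 nm) read at 0 and 15 min.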

The target in assay [2] is Phospholipid hydroperoxide glutathione peroxidase GPX4 (Homo sapiens) (UniProt P36969). The assay can be described thus: Primary qHTS Assay for Inhibitors of Recombinant Selenoprotein Glutathione Peroxidase 4 (GPX4) (AID 1845192). Note: nearly all actives have a fitted effect of over 65% in size. Note: potency is the fitted concentration of half-maximal effect. The essentials: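 GR-coupled assay: recombinant GPX4 preincubated 30 min with compound at room temperature; final 200 nM GPX4, 1 mM GSH, 0.5 mM cumene hydroperoxide, 0.5 mM NADPH, 100 nM GR, 0.01% BSA, pH 7.5 Tris. NADPH fluorescence (340/450 nm) read at 0 and 15 min.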
(In general: In qHTS, concentration-response curves come from the screen itself.)

The target of assay [3] is Luciferin 4-monooxygenase (Photinus pyralis) (UniProt P08659). Kind of assay: Primary firefly luciferase (FLuc) qHTS assay for identification of artifact compounds. (AID 1845220). Note: nearly all actives have a fitted effect of over 60% in size. Summed up:
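Titrated compounds were incubated 15 min at RT, protected from light, with luciferin and ATP at 10 uM; reaction started with 10 nM FLuc, luminescence imaged at 5 min, and concentration-response fitted by Hill equation.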

The test system of assay [4] is Nanoluciferase (engineered Oplophorus gracilirostris luciferase). Kind of assay: Primary Nanoluciferase (NLuc) qHTS assay for identification of artifact compounds. (AID 1845222).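 For activity, negative = inhibition: NLuc secreted into diluted conditioned medium of S16 cells; series mostly up to about 54 µM; 0% = DMSO and -100% = no enzyme.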 Note: potency is the fitted concentration of half-maximal effect. Summed up:
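qHTS format, against NLuc in S16 cell-conditioned medium. Nano-Glo substrate 1:100 was added after 15 min at room temperature. Luminescence was taken after a further 5 min.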

Assay [5] can be described thus: Primary fluorescence-based thiol-reactive (MSTI) qHTS assay for identification of artifact compounds. (AID 1845221).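 Note: series mostly up to about 54 µM; thiol-reactive compounds lower the probe fluorescence signal; nearly all actives have a fitted effect of over 65% in size.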 The essentials:
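qHTS titration of compound; 4 uM MSTI, PBS pH 7.4, 2% DMSO; 1 h RT, dark; fluorescence 525/598 nm; normalized to Acetyl-MSTI and MSTI; 4-parameter Hill fit.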

Assay [6] in a line: Primary redox qHTS assay for identification of artifact compounds. (AID 1845223). Note: potency is the fitted concentration of half-maximal effect. The essentials: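 Amplex Red (25 uM) and HRP (250 mU/mL) in HBSS, with compounds for 15 min, then 250 uM DTT for 30 min, room temperature, dark. Fluorescence 525/598 nm read; normalized to DMSO and 10 uM DA3003; Hill fit.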

Sequence of Phospholipid hydroperoxide glutathione peroxidase GPX4 (Homo sapiens) (P36969 whole entry, looked up): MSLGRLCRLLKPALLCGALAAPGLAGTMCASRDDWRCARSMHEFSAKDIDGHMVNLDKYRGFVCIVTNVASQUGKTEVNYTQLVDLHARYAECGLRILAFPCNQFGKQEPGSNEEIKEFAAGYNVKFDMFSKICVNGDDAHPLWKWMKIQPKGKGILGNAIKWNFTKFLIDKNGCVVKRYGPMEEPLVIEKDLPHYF
Sequence of Glutathione peroxidase 1 (Homo sapiens) (P07203 whole entry, looked up): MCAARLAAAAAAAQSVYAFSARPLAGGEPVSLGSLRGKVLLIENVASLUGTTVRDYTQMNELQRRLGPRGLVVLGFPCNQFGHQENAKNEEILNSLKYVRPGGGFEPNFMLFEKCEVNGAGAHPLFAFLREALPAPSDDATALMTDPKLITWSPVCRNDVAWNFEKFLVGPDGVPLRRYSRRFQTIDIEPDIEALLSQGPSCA

Regarding `CC[C@@H](C)Nc1cc(C(=O)NC2CC3CCC(C2)N3c2ccc(C(=O)C3CC3)cn2)c(C)cc1C(N)=O` (some centres undefined), the results for the Potency in assay [1] and in assay [2] were 16.3 µM (active) and 5.7 µM (active), respectively. Also, the Potency entry in assay [3] and in assay [4] was “inactive” each time.

Consider `NCCOc1cc(C(=O)Nc2cc(OCCN)c3ccccc3n2)nc(C(=O)Nc2cc(OCCN)c3ccccc3n2)c1`, for which the Potency result in assay [1], in assay [2], in assay [3] and in assay [4] was “inactive” each time.

Take `CNCCC(c1cccs1)c1ccc(O)c2ccccc12` (centres undefined): the Potency entry in assay [1], in assay [2], in assay [3] and in assay [4] was “inactive” each time.

For `CC(C)C[C@H](C(=O)O)c1cc(-c2ccc(C(F)(F)F)cc2)cc(-c2ccc(C(F)(F)F)cc2)c1`, the Potency entry in assay [1], in assay [2], in assay [3], in assay [5] and in assay [6] was “inactive” each time.

For the compound `CCc1c(Cl)c(O)c(Cl)c(O)c1C(=O)O[C@H]1[C@H](O)[C@H](OC)[C@H](OC/C2=C\C=C\C[C@H](O)/C(C)=C\[C@H](CC)[C@@H](O[C@@H]3OC(C)(C)[C@@H](OC(=O)C(C)C)[C@H](O)[C@@H]3O)/C(C)=C/C(C)=C/C[C@@H]([C@@H](C)O)OC2=O)O[C@@H]1C`, the Potency result in assay [1], in assay [3] and in assay [4] was “inactive” throughout. In addition, in assay [2], the Potency result was “inactive and 5.01 µM (active)”.

As for `COc1ccc(CNc2nc(N(CCO)CCO)nc3c2ncn3C(C)C)cc1`, the Potency result in assay [1], in assay [2], in assay [3] and in assay [4] was “inactive” in each case.

For the compound `COc1ccc(-c2ccccc2)cc1NS(=O)(=O)c1cc(Cl)cc(Cl)c1O`, the Potency result in assay [1], in assay [2] and in assay [3] was “inactive” in each case. Further, the Potency in assay [4] is 7.38 µM (active).

With `CC(=O)OC1C(=O)C2C3OCC4=C3[C@@](C)(CC[C@@H]4O)CC[C@]2(C)[C@H]1C(C)C` (some centres undefined), the Potency result in assay [1], in assay [2], in assay [3] and in assay [4] was “inactive” throughout.

As to `COc1cc2c(cc1OCCCN1CCCC1)N=C(N)C21CCC1`, the Potency entry in assay [1], in assay [2], in assay [3] and in assay [4] was “inactive” in each case.

Turning to `COc1nc2ccc(Br)cc2cc1[C@@H](c1ccccc1)[C@@](O)(CCN(C)C)c1cccc2ccccc12`, the Potency result in assay [1], in assay [2], in assay [3], in assay [5] and in assay [6] was “inactive” in each case.

Consider `O=C(NC1(c2ccccc2)CC1)c1c(CN2CCC(N3CCCCC3)CC2)c(-c2cccc(C(F)(F)F)c2)nc2cc(Br)ccc12`, for which the Potency result in assay [1], in assay [2], in assay [3], in assay [5] and in assay [6] was “inactive” each time.

For the compound `COC(=O)c1sccc1S(=O)(=O)Nc1ccc(Nc2ccccc2)cc1OC`, the Potency entry in assay [1], in assay [2], in assay [3], in assay [4] and in assay [6] was “inactive” in each case.

As to `Cc1ccc(NC(=O)C(C)C)cc1C1CCN(Cc2ccc(Oc3ccc(F)c(F)c3)cc2)CC1`, the Potency entry in assay [1], in assay [2], in assay [3] and in assay [4] was “inactive” each time.

For `Cc1cc(CS(=O)(=O)c2ccccc2)cc(OCc2ccc(CN3CCCC3CO)cc2)c1` (centres undefined), the Potency result in assay [1], in assay [2], in assay [3], in assay [5] and in assay [6] was “inactive” in each case.

Turning to `CN1CC[C@@H](c2c(O)cc(O)c3c(=O)cc(-c4ccc(C(F)(F)F)cc4Cl)oc23)[C@@H]1CO`, the Potency entry in assay [1], in assay [2], in assay [3] and in assay [4] was “inactive” throughout.

For the compound `COc1cc(N2CCC(N3CCN(C)CC3)CC2)ccc1Nc1ncc(Cl)c(Nc2ccccc2P(C)(C)=O)n1`, the Potency entry in assay [1], in assay [2], in assay [3] and in assay [4] was “inactive” throughout.

For `CNC(C)C(=O)NC(C(=O)N1CCCC1C(=O)Nc1snnc1-c1ccccc1)C1CCCCC1` (centres undefined), the Potency entry in assay [1], in assay [2], in assay [3], in assay [5] and in assay [6] was “inactive” each time.

`N#CSc1cc(SC#N)c(N)nc1N`: the Potency entry in assay [1] and in assay [2] was “inactive” throughout. The outcome in assay [3] is “inactive [at 11.6 µM]”. Also, the activity, negative = inhibition in assay [4] was -17.4% [at 11.6 µM] (inactive). The Potency in assay [6] is 5.05 µM (active).

On to `CC(C)=C[C@@H]1[C@H](CO[C@@H]2O[C@H](CO)[C@@H](O)[C@H](O)[C@H]2O)C1(C)C`, for which the Potency entry in assay [1], in assay [2], in assay [3], in assay [4] and in assay [6] was “inactive” each time.

Turning to `CC(/C=C/C(=O)NO)=C\[C@@H](C)C(=O)c1ccc(N(C)C)cc1`, the Potency entry in assay [1], in assay [2], in assay [3], in assay [4] and in assay [6] was “inactive” each time.

With `CCOc1ccc(-n2c(C(C)N(Cc3cccnc3)C(=O)Cc3ccc(F)c(C(F)(F)F)c3)nc3ncccc3c2=O)cc1` (centres undefined), the Potency result in assay [1], in assay [2], in assay [3], in assay [4] and in assay [6] was “inactive” each time.

Turning to `C=CC(=O)N1CCN(C(=O)CNc2cc(-c3ccccc3Cl)c(Cl)cc2OC)CC1`, the Potency entry in assay [1], in assay [2], in assay [3], in assay [4] and in assay [6] was “inactive” throughout.

Take `Cn1c(CO)c(-c2ccccc2)c2cc([N+](=O)[O-])ccc21`: the Potency result in assay [1], in assay [2], in assay [3], in assay [4] and in assay [6] was “inactive” in each case.

For the compound `CC1CCCC[C@H]2C(=O)C=C[C@H](O)[C@@H]2CC(=O)O1` (some centres undefined), the Potency result in assay [1], in assay [2], in assay [3], in assay [4] and in assay [6] was “inactive” each time.

For `CCC(CC)Nc1nc(C)c(-c2ccc(OC(F)(F)F)cc2OC)nc1OC`, the Potency result in assay [1], in assay [2], in assay [3], in assay [4] and in assay [6] was “inactive” in each case.

Turning to `C=C1C(=O)O[C@@H]2/C=C(\CO)CC/C=C(/C=O)C[C@@H](O)[C@@H]12`, the Potency entry in assay [1], in assay [2], in assay [3], in assay [4] and in assay [6] was “inactive” each time.

With `O=C(NC1CCN(CCCCC2(C(=O)NCC(F)(F)F)c3ccccc3-c3ccccc32)CC1)c1ccccc1-c1ccc(C(F)(F)F)cc1`, the Potency entry in assay [1], in assay [2], in assay [3], in assay [4] and in assay [6] was “inactive” each time.

As for `O=c1nc(-c2ccccn2)sc2ccccc12`, the Potency entry in assay [1], in assay [2], in assay [3], in assay [4] and in assay [6] was “inactive” each time.

Take `Cc1cn2c(n1)Cc1ccc(Cl)cc1C(c1ccc(N)cc1)=N2`: the Potency result in assay [1], in assay [2], in assay [3], in assay [4] and in assay [6] was “inactive” throughout.
